The values below come from PubChem BioAssay AID793 (The Scripps Research Institute Molecular Screening Center, 2007).

Molecules are shown by their SMILES. In all, about 140,000 compounds went through this assay and about 1,400 (1%) were called active. Rule as the data show it: active = inhibition above about 17%; inactive = the rest. This excerpt belongs to a sample that is enriched for actives.

The inhibition is the change of the read-out against control, counted positive when it falls.

For the test, the target named is Neuropeptide Y receptor type 2 (Homo sapiens) (UniProt P49146). Description: blockers of human neuropeptide Y Y2 receptor – cell-based, primary screen (AID 793).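 Also: 0% = vehicle with agonist challenge and 100% = reference antagonist with challenge.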 Particulars: NPY-Y2 expressing cells, antagonist mode; at 2.7 µM; hits give high values.
Sequence of Neuropeptide Y receptor type 2 (Homo sapiens) (P49146 whole entry, looked up): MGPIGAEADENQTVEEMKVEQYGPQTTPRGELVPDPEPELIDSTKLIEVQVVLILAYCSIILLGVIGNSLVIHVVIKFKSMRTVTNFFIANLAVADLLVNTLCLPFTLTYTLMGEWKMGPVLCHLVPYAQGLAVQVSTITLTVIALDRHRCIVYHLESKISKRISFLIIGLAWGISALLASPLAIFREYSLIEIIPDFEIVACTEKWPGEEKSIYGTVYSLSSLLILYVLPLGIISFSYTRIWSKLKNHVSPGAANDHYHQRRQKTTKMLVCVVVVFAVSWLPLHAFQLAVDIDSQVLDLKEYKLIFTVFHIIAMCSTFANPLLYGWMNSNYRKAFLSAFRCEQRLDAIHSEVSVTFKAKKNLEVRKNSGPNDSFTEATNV
Consider `c1ccc2c(c1)OCC(CNc1ncnc3nc[nH]c13)O2` (stereo unspecified), for which the inhibition was -0.22% (inactive). Under `Cc1ccc(S(=O)(=O)NCCSc2ccccc2)cc1[N+](=O)[O-]` stands 13.3% (inactive); under `COc1ccc(-c2nn(-c3ccccc3)cc2C(=O)Nc2nccs2)cc1OC`, 17.6% (active); under `COc1ccc(C(CC(=O)O)NC(=O)Cc2ccccc2)cc1` (stereo unspecified), 0.31% (inactive).

Consider `CCC[C@@H]1C[C@@]1(CCC)[C@@H](NC(=O)c1ccccc1)c1ccc(C(=O)OC)cc1`, for which the inhibition was 6.17% (inactive). Then `Cc1cccc2cc(CN(Cc3cccs3)C(c3nnnn3C3CCCC3)C(C)C)c(=O)[nH]c12` (stereo unspecified), with 11% (inactive); and `COc1ccnc(Oc2ccccc2)n1`, with 1.08% (inactive). As to `COCCn1c(-c2ccc(OC)c(OC)c2)nc2ccccc21`, the inhibition was 1.52% (inactive). Then `Cc1ccc(Sc2cc(N3CCOCC3)nc(-c3ccccc3)n2)cc1`, with -0.14% (inactive); and `Cc1cc(C(=O)OCC(=O)Nc2nnc(C(C)C)s2)c2ccccc2n1`, with 4.1% (inactive). As to `Cc1cc(C)c2c(-n3cccc3)c(NC(=O)OCc3ccccc3)sc2n1`, the inhibition is 24.7% (active).

As to `CC(C)(C)NC(=O)NC(=O)COC(=O)Cn1c(C(F)(F)F)nc2ccccc21`, the inhibition was 6.71% (inactive).

As for `CSCc1ccc(C(=O)Nc2cc(C)cc(C)c2)cc1`, the inhibition is 3.07% (inactive). Consider `COc1ccccc1C(=O)Nc1ccc(NC(=O)c2ccco2)c(C)c1`, for which the inhibition is -1.27% (inactive). Under `CCCOc1ccc(C(=O)C(CCC(CNCC)C(=O)c2ccc(OCCC)cc2)CNCC)cc1` (stereo unspecified) stands 30.9% (active); under `CCCC(C)C(=O)OCC(=O)Nc1c(Br)cc(C)cc1Br` (stereo unspecified), 3.68% (inactive). Then `CN(CC(=O)Nc1ccc(S(=O)(=O)N2CCCC2)cc1)Cc1ccc(Cl)c(Cl)c1`, with 1.24% (inactive). Then `Cc1cc(C(=O)OCC(=O)N2c3ccccc3NC(=O)C2(C)C)c(C)n1-c1ccccc1`, with 20.1% (active); and `Cc1cccc(C(=O)Nc2ccccc2N2CCN(c3ccc(F)cc3)CC2)c1`, with 8.99% (inactive); and `C(=C\c1ccccc1)/CSc1nnc(-c2cccnc2)n1Cc1ccco1`, with 7.64% (inactive). Take `CN(C)c1ccc(/C=N/NC(=O)c2ccc(Cn3cc(Br)cn3)o2)cc1`: the inhibition is -0.65% (inactive). As to `COc1cc(C(=O)Nc2oc(-c3ccccc3)c(-c3ccccc3)c2C#N)cc(OC)c1OC`, the inhibition is 0.05% (inactive). Then `Cc1ccc(C2=NN(C)c3nc4ccccc4n3C2)cc1`, with 18.8% (active); and `CC12CN(Cc3ccccc3)CC(C)(CN(Cc3ccccc3)C1)C2=NO`, with 28.4% (active).

For the compound `Cc1nc2ccccc2cc1C(=O)N/N=C/c1ccc([N+](=O)[O-])cc1`, the inhibition was -0.48% (inactive). Regarding `O=C(Nc1ccccc1)OCc1cn(-c2ccc(Cl)cc2)nn1`, the inhibition is 12% (inactive). For `COc1cc(OC)c(NC(=O)c2ccc(Br)o2)cc1Cl`, the inhibition was -1.32% (inactive). As for `COc1ccc(NC(C(=O)Nc2cccc(C(C)=O)c2)c2ccccc2)cc1` (stereo unspecified), the inhibition was -1.54% (inactive). Under `CCCCC(O)(CCCC)C(=O)NN(C(=O)CCl)c1ccccc1` stands 21.9% (active). Then `COc1ccc(/C=N/N=C/c2c[nH]c(=O)c(C#N)c2Nc2ccccc2)cc1`, with 3.81% (inactive); and `O=C(NCc1cccnc1)c1cccnc1Sc1ccc(Cl)cc1`, with -0.63% (inactive). Then `Cc1ccc(S(=O)(=O)NNC(=O)Nc2cccc3ccccc23)cc1`, with 1.93% (inactive); and `COc1ccc(/C(N)=N/OC(=O)CCCc2ccccc2)cc1`, with 22.3% (active). In the case of `CN(C)CCCO/N=C(\c1ccccc1)c1ccncc1`, the inhibition is 0.64% (inactive).

Take `Nc1nonc1-c1nc2ccccc2n1CCC(=O)O`: the inhibition is 3.2% (inactive). Under `Cc1[nH]c2ccccc2c1C(=O)COC(=O)c1c(-c2ccccc2)noc1C` stands -0.4% (inactive); under `CCOc1ccc(S(=O)(=O)NCCSc2ccccc2)cc1`, 20.6% (active); under `CCn1nc(C)c(/C=N/NC(=O)Cc2ccc(Cl)cc2)c1C`, 2.23% (inactive). Under `CCc1cccc(NC(=O)CCC(=O)O)c1` stands 1.58% (inactive); under `CC1CCN(C(=S)NC2CC3CCC2C3)CC1` (stereo unspecified), 1.13% (inactive); under `O=C(c1cncc(Br)c1)N1CCN(c2ccc([N+](=O)[O-])cc2)CC1`, 0.95% (inactive). Then `C=CCNCCCCOc1ccccc1`, with 28.3% (active); and `O=C(NCc1cccnc1)c1ccc(CS(=O)(=O)c2ccc(Br)cc2)o1`, with -0.12% (inactive). Consider `Cc1nc2c(C(=O)NCc3cccs3)cnn2c(C)c1Cc1ccc(F)cc1`, for which the inhibition was 11.8% (inactive). Under `COC(=O)c1cc(C(=O)CSc2nc(C)cc(C)n2)ccc1O` stands 4.06% (inactive). `COc1cccc(NC(=O)CC(c2ccc(OC(C)C)cc2)c2ccccc2OC)c1` (stereo unspecified): the inhibition is 4.56% (inactive). Then `CCn1cc(CNC(=O)c2cc([N+](=O)[O-])c(C)c([N+](=O)[O-])c2)cn1`, with 2.2% (inactive); and `CCCCCNC(=O)Cc1ccc(OC)cc1`, with 20.3% (active). Under `COc1ccc(/C=C(/CC(=O)Nc2ccc(C)cc2)c2nc3ccccc3s2)cc1` stands 3.93% (inactive). Under `O=C(NC1CCN(Cc2ccccc2)CC1)c1c(F)cccc1F` stands 0.52% (inactive); under `O=C(CC(O)(C(F)(F)F)C(F)(F)F)Nc1ccc(Cl)c(Cl)c1`, 24.4% (active); under `COCc1nc2ccccc2n1Cc1ccccc1Br`, 4.55% (inactive). For `O=C1CC(c2cccc(Cl)c2)CC(O)=C1C=Nc1ccccc1` (stereo unspecified), the inhibition is 18.4% (active). Then `COc1ccc(/C=N/NC(=O)c2ccccc2)cc1OS(=O)(=O)c1ccccc1`, with 0.26% (inactive). As for `Cc1ccc2c(c1)C(c1ccccc1)N(C(=O)c1ccc(S(=O)(=O)N3CCOCC3)cc1)CC(=O)N2` (stereo unspecified), the inhibition is 0.56% (inactive).

As for `CCc1nc(Nc2ccc3nccnc3c2)c2oc3ccccc3c2n1`, the inhibition was -2.05% (inactive).

`O=c1c2ccccc2nc2n1C1(CCCCC1)Cc1ccccc1-2`: the inhibition was 21.2% (active). Under `COc1ccc2[nH]c3c(=O)n(Cc4ccco4)cnc3c2c1` stands 3.41% (inactive); under `C/C(Cc1ccccc1)=N\NC(=O)CNC(=O)c1cccc(Br)c1`, 2.91% (inactive). Then `COc1ccc(N2CCN(Cc3nnc(-c4ccccc4)o3)CC2)cc1`, with 3.16% (inactive). Then `CC1CCCCN1CC(=O)NCc1ccc2c(c1)OCO2` (stereo unspecified), with 1.99% (inactive).
